Test results from the supplement of paper PMC9942566.
Where a name gives a salt, the structure may show the parent alone. ± gives the standard deviation of the averaged measurements.

System: Serratia marcescens K904 PosmB-luxCDABE reporter (pMQ747)
Test: PosmB-lux reporter fold induction (RLU/OD600 relative to no-compound control), highest over Biolog concentrations; higher = stronger reporter activation
Conditions: Biolog plate: PM11; well positions: C1-4; ΔrcsB mutant CMS5177; 4 h
Experimental: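 Serratia marcescens K904 (wild type) or its isogenic ΔrcsB mutant, carrying the Rcs-dependent PosmB-luxCDABE reporter plasmid pMQ747, was grown in LB at OD600 0.1 in Biolog Phenotype MicroArray plates PM11-20 for 4 h at 30-32°C. Each compound is present at 3-4 proprietary concentrations (not stated); per the Fig. S1 legend the value given is the highest fold over those wells. Three independent trials.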

SMILES	PosmB-lux reporter fold induction
Cc1c(N)nc([C@H](CC(N)=O)NC[C@H](N)C(N)=O)nc1C(=O)N[C@H](C(=O)N[C@H](C)[C@@H](O)[C@H](C)C(=O)N[C@H](C(=O)NCCc1nc(-c2nc(C(=O)NCCC[S+](C)C)cs2)cs1)[C@@H](C)O)[C@@H](OC1OC(CO)C(O)C(O)C1OC1OC(CO)C(O)C(OC(N)=O)C1O)c1cnc[nH]1 (stereo not given in full) [Bleomycin]	0.988 ± 0.1

Same assay, conditions: Biolog plate: PM11; well positions: G9-12; ΔrcsB mutant CMS5177; 4 h

SMILES	PosmB-lux reporter fold induction
O=[Te]([O-])[O-].[K+].[K+] [Potassium tellurite]	1.14 ± 0.19

Same assay, conditions: Biolog plate: PM13; well positions: A9-12; ΔrcsB mutant CMS5177; 4 h

SMILES	PosmB-lux reporter fold induction
[Cl][Ni][Cl] [Nickel chloride]	1.06 ± 0.2

Same assay, conditions: Biolog plate: PM13; well positions: B9-12; ΔrcsB mutant CMS5177; 4 h

SMILES	PosmB-lux reporter fold induction
CCn1cc(C(=O)O)c(=O)c2cc3c(cc21)OCO3 [Oxolinic acid]	4.3 ± 0.48

Same assay, conditions: Biolog plate: PM13; well positions: C9-12; ΔrcsB mutant CMS5177; 4 h

SMILES	PosmB-lux reporter fold induction
[K+].[K+].[O]=[Cr](=[O])([O-])[O-] [Potassium chromate]	1.87 ± 0.86

Same assay, conditions: Biolog plate: PM13; well positions: E5-8; ΔrcsB mutant CMS5177; 4 h

SMILES	PosmB-lux reporter fold induction
CN[C@@H]1[C@@H](O)[C@@H](O[C@@H]2[C@@H](O)[C@H](O[C@H]3O[C@H]([C@@H](C)O)[C@@H](O)[C@H](O)[C@H]3N)[C@@H](N)C[C@H]2N)OC[C@]1(C)O [Geneticin (G418)]	1.34 ± 0.41

Same assay, conditions: Biolog plate: PM14; well positions: B5-8; ΔrcsB mutant CMS5177; 4 h

SMILES	PosmB-lux reporter fold induction
CCCCc1ccc(C(=O)O)nc1 [Fusaric acid]	1 ± 0.025

Same assay, conditions: Biolog plate: PM14; well positions: B9-12; ΔrcsB mutant CMS5177; 4 h

SMILES	PosmB-lux reporter fold induction
O=[As]([O-])([O-])[O-].[Na+].[Na+].[Na+] [Sodium arsenate]	0.724 ± 0.054

Same assay, conditions: Biolog plate: PM14; well positions: C9-12; ΔrcsB mutant CMS5177; 4 h

SMILES	PosmB-lux reporter fold induction
N#CO [Sodium cyanate]	1.38 ± 0.44

Same assay, conditions: Biolog plate: PM14; well positions: D1-4; ΔrcsB mutant CMS5177; 4 h

SMILES	PosmB-lux reporter fold induction
[Cl][Cd][Cl] [Cadmium chloride]	0.871 ± 0.061

Same assay, conditions: Biolog plate: PM14; well positions: D5-8; ΔrcsB mutant CMS5177; 4 h

SMILES	PosmB-lux reporter fold induction
O=C(O)CI [Iodoacetate]	0.974 ± 0.21

Same assay, conditions: Biolog plate: PM14; well positions: D9-12; ΔrcsB mutant CMS5177; 4 h

SMILES	PosmB-lux reporter fold induction
[Na+].[Na+].[O]=[Cr](=[O])([O-])[O][Cr](=[O])(=[O])[O-] [Sodium dichromate]	1.03 ± 0.33

Same assay, conditions: Biolog plate: PM14; well positions: G9-12; ΔrcsB mutant CMS5177; 4 h

SMILES	PosmB-lux reporter fold induction
O=[N+]([O-])[O-].[Na+] [Sodium nitrate]	2.32 ± 0.21

Same assay, conditions: Biolog plate: PM15; well positions: E9-12; ΔrcsB mutant CMS5177; 4 h

SMILES	PosmB-lux reporter fold induction
C[n+]1ccc(-c2cc[n+](C)cc2)cc1 [Methyl viologen]	1.89 ± 0.16

Same assay, conditions: Biolog plate: PM15; well positions: G5-8; ΔrcsB mutant CMS5177; 4 h

SMILES	PosmB-lux reporter fold induction
[N-]=[N+]=[N-] [Sodium azide]	1.5 ± 0.15

Same assay, conditions: Biolog plate: PM15; well positions: H1-4; ΔrcsB mutant CMS5177; 4 h

SMILES	PosmB-lux reporter fold induction
O=[N+]([O-])c1ncc[nH]1 [2-Nitroimidazole]	1.51 ± 0.7

Same assay, conditions: Biolog plate: PM16; well positions: C9-12; ΔrcsB mutant CMS5177; 4 h

SMILES	PosmB-lux reporter fold induction
CCCCCCCCCCCCCCCC[n+]1ccccc1 [cetylpyridinium]	1.77 ± 0.53

Same assay, conditions: Biolog plate: PM16; well positions: D1-4; ΔrcsB mutant CMS5177; 4 h

SMILES	PosmB-lux reporter fold induction
O=[N+]([O-])c1ccc(Cl)c([N+](=O)[O-])c1 [1-chloro-2,4-dinitrobenzene]	1.75 ± 0.99

Same assay, conditions: Biolog plate: PM16; well positions: F1-4; ΔrcsB mutant CMS5177; 4 h

SMILES	PosmB-lux reporter fold induction
O=[Te]([O-])[O-].[K+].[K+] [potassium tellurite]	1.28 ± 0.43

Same assay, conditions: Biolog plate: PM16; well positions: F5-8; ΔrcsB mutant CMS5177; 4 h

SMILES	PosmB-lux reporter fold induction
O=[Se]([O-])[O-].[Na+].[Na+] [sodium selenite]	1.25 ± 0.21

Same assay, conditions: Biolog plate: PM17; well positions: A5-8; ΔrcsB mutant CMS5177; 4 h

SMILES	PosmB-lux reporter fold induction
NC(CCl)C(=O)O [b-chloro-L-alanine hydrochloride]	1.04 ± 0.15

Same assay, conditions: Biolog plate: PM17; well positions: B5-8; ΔrcsB mutant CMS5177; 4 h

SMILES	PosmB-lux reporter fold induction
CNC1CC(N)C(O)C(OC2OC(CO)C(O)C3OC4(OC(C(N)CO)C(O)C(O)C4O)OC23)C1O (stereo not given) [hygromycin B]	1.37 ± 0.19

Same assay, conditions: Biolog plate: PM17; well positions: C1-4; ΔrcsB mutant CMS5177; 4 h

SMILES	PosmB-lux reporter fold induction
Nc1ccncc1 [4-aminopyridine]	1.95 ± 1.4

Same assay, conditions: Biolog plate: PM17; well positions: D1-4; ΔrcsB mutant CMS5177; 4 h

SMILES	PosmB-lux reporter fold induction
CC1=C(C(=O)Nc2ccccc2)S(=O)(=O)CCO1 [oxycarboxin]	1.01 ± 0.57

Same assay, conditions: Biolog plate: PM17; well positions: D5-8; ΔrcsB mutant CMS5177; 4 h

SMILES	PosmB-lux reporter fold induction
Nc1ncn[nH]1 [3-amino-1,2,4-triazole]	5.84 ± 4.5

Same assay, conditions: Biolog plate: PM17; well positions: G1-4; ΔrcsB mutant CMS5177; 4 h

SMILES	PosmB-lux reporter fold induction
O=C(O)CCCc1ccc(N(CCCl)CCCl)cc1 [chlorambucil]	1.28 ± 0.21

Same assay, conditions: Biolog plate: PM18; well positions: C9-12; ΔrcsB mutant CMS5177; 4 h

SMILES	PosmB-lux reporter fold induction
Oc1c(Cl)c(Cl)c(Cl)c(Cl)c1Cl [pentachloro-phenol]	0.784 ± 0.046

Same assay, conditions: Biolog plate: PM18; well positions: E5-8; ΔrcsB mutant CMS5177; 4 h

SMILES	PosmB-lux reporter fold induction
[O-][I+3]([O-])([O-])O [sodium m-periodate]	1.04 ± 0.24

Same assay, conditions: Biolog plate: PM18; well positions: E9-12; ΔrcsB mutant CMS5177; 4 h

SMILES	PosmB-lux reporter fold induction
[Cl][Sb]([Cl])[Cl] [antimony (III) chloride]	0.481 ± 0.06

Same assay, conditions: Biolog plate: PM18; well positions: F1-4; ΔrcsB mutant CMS5177; 4 h

SMILES	PosmB-lux reporter fold induction
NNC(N)=O [semicarbazide]	3.86 ± 1.5

Same assay, conditions: Biolog plate: PM18; well positions: G1-4; ΔrcsB mutant CMS5177; 4 h

SMILES	PosmB-lux reporter fold induction
Oc1cc(Cl)ccc1Oc1ccc(Cl)cc1Cl [triclosan]	1.05 ± 0.51

Same assay, conditions: Biolog plate: PM18; well positions: G5-8; ΔrcsB mutant CMS5177; 4 h

SMILES	PosmB-lux reporter fold induction
Nc1n[nH]c(N)n1 [3,5-diamino-1,2,4-triazole (Guanazole)]	12 ± 5.6

Same assay, conditions: Biolog plate: PM18; well positions: H5-8; ΔrcsB mutant CMS5177; 4 h

SMILES	PosmB-lux reporter fold induction
Oc1ccccc1-c1ccccc1 [2-phenylphenol]	1.22 ± 0.42

Same assay, conditions: Biolog plate: PM18; well positions: H9-12; ΔrcsB mutant CMS5177; 4 h

SMILES	PosmB-lux reporter fold induction
CC1=CC(=O)c2c(O)cccc2C1=O [plumbagin]	1.11 ± 0.53

Same assay, conditions: Biolog plate: PM20; well positions: C5-8; ΔrcsB mutant CMS5177; 4 h

SMILES	PosmB-lux reporter fold induction
CN1[C@@H]2CC[C@H]1C[C@@H](OC(=O)C(CO)c1ccccc1)C2 (stereo not given in full) [atropine]	1.49 ± 0.44

Same assay, conditions: Biolog plate: PM20; well positions: E5-8; ΔrcsB mutant CMS5177; 4 h

SMILES	PosmB-lux reporter fold induction
CCCCCCCCCCCCNC(=N)N [dodine]	1.31 ± 0.24

Same assay, conditions: Biolog plate: PM20; well positions: F1-4; ΔrcsB mutant CMS5177; 4 h

SMILES	PosmB-lux reporter fold induction
O=c1cc(O)c2ccccc2o1 [4-hydroxyl-coumarin]	1.62 ± 0.32

Same assay, conditions: Biolog plate: PM20; well positions: G1-4; ΔrcsB mutant CMS5177; 4 h

SMILES	PosmB-lux reporter fold induction
O=C1C2CC=CCC2C(=O)N1SC(Cl)(Cl)Cl (stereo not given) [captan]	1.72 ± 0.34

Same assay, conditions: Biolog plate: PM20; well positions: H1-4; ΔrcsB mutant CMS5177; 4 h

SMILES	PosmB-lux reporter fold induction
O=C1C=C2C(=CCOC2O)O1 (stereo not given) [patulin]	2.24 ± 1.1

Same assay, conditions: Biolog plate: PM20; well positions: H5-8; ΔrcsB mutant CMS5177; 4 h

SMILES	PosmB-lux reporter fold induction
Cc1ccc(N(SC(F)(Cl)Cl)S(=O)(=O)N(C)C)cc1 [tolylfluanid]	1.7 ± 0.64
